Measured values: PubChem BioAssay AID778 (Sanford-Burnham Center for Chemical Genomics, 2007)
Hit rate of the full screen: of about 96,000 compounds, about 20,000 (21%) were called active.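 The calls were made as follows: active = CYP2C19 inhibition above a set limit at 5 µM in the primary screen (cut at about 50% in these data); inactive = the rest.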 These entries were drawn from the full list.

target: Cytochrome P450 2C19 (Homo sapiens) (UniProt P33261); test: blockers of cytochrome P450 2C19 activity – biochemical, luminescence, ADME assay, primary screen (AID 778); settings: CYP2C19 Supersomes, luciferin-H EGE luminescence, 30 min; at 5 µM; active compounds read high;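 also: plate controls were negative control wells for no effect and 2.5 mM tranylcypromine positive control for full effect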
Sequence (P33261 whole entry, looked up): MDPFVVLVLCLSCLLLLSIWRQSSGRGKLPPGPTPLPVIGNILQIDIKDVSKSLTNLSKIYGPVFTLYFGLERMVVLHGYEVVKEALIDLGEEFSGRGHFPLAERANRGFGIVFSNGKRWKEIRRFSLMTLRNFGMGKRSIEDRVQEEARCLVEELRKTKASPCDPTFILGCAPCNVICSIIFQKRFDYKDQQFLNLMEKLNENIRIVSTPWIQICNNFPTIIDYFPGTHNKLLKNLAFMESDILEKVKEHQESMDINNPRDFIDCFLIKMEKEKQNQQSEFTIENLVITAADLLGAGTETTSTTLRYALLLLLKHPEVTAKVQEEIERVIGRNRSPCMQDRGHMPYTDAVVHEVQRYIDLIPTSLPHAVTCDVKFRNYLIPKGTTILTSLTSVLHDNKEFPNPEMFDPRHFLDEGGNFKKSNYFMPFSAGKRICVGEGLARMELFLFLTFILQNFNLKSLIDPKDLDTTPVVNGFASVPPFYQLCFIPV

Structure (SMILES) | inhibition
CCN(CC)P(=O)(/C(Cl)=C\Nc1c(C)n(C)n(-c2ccccc2)c1=O)N(CC)CC | -1.6% (inactive)
COc1ccc(C)cc1NC(=O)CSc1nc(SC)ns1 | 35.5% (inactive)
O=C(Nc1nc2ccc(S(=O)(=O)N3CCCC3)cc2s1)C1CCCO1 (configuration not stated) | -2.2% (inactive)
CCN(CC)S(=O)(=O)c1ccc(N(C)Cc2ccc(C(F)(F)F)cc2)nc1 | 85.1% (active)
Cc1ccccc1C(=O)Nc1cccc(-c2nnc(SCC(=O)O)n2C)c1 | -18.4% (inactive)
Cc1ccc2c(c1)-c1c(ssc1=S)C(C)(C)N2C(=O)CN1C(=O)c2ccccc2C1=O | 25.1% (inactive)
CCOc1ccc(-c2nnn(CC(=O)N3CCN(c4ccc(F)cc4)CC3)n2)cc1OCC | 18.2% (inactive)
CCn1c(C)nc2c1C(=O)c1ccccc1C2=O | -8.5% (inactive)
Cc1ccccc1NC(=O)C(C)c1ccc(-c2ccccc2)c(F)c1 (configuration not stated) | 7.1% (inactive)
COc1ccc2oc(=O)c(C(=O)N3CCCc4ccccc43)cc2c1 | 10.2% (inactive)
Cc1ccc(C(=O)NCC(=O)O)cc1S(=O)(=O)N1CCCCC1 | -12.8% (inactive)
COc1ccc(C2CC(c3ccc(Cl)cc3Cl)Nc3nc(N)nn32)cc1OC (configuration not stated) | -12.5% (inactive)
CCN1C(=O)CS/C1=N\c1nccs1 | 19% (inactive)
O=C(NCC1CCCO1)C(C(=O)c1ccccc1)n1cc(Cl)ccc1=O (configuration not stated) | -6.7% (inactive)
COc1ccc(NC(=O)c2sccc2SCC#N)cc1 | 24.1% (inactive)
Cc1cccc(N=C2NC(=O)CS2)c1C | 7.4% (inactive)
CSc1cccc(NC(=O)C2CCCN2S(=O)(=O)c2ccc3c(c2)CCC(=O)N3)c1 (configuration not stated) | 56.8% (active)
Cc1cc(C(C)(C)C)oc1C(=O)N(CC(=O)NC1CCCC1)Cc1ccc(Cl)cc1 | -5.1% (inactive)
CCOC(=O)c1ccn(-c2nc(-c3ccco3)cc(C(F)(F)F)n2)n1 | 9.7% (inactive)
Cc1ccc(C(=O)N/N=C/c2sc(=O)n(Cc3cccc(C(=O)O)c3)c2Cl)cc1 | 22.8% (inactive)
Cn1c(C(=O)OC(C(=O)NC2CCCCC2)c2ccccn2)cc2sccc21 (configuration not stated) | 67.2% (active)

Structure (SMILES) | inhibition
Cc1ccc(Cc2cnc(N)s2)o1 | 8.3% (inactive)
O=C(CCC(=O)OCC(F)(F)C(F)F)NCc1ccccc1 | 71.6% (active)
CCN(Cc1ccncc1)C(=O)c1cccc(S(=O)(=O)N2CCOCC2)c1 | 97% (active)
CCCN1CCN(CCCNC(=O)CN2C(=O)COc3ccccc32)CC1 | -16.5% (inactive)
COC(=O)c1cc(OC)c(OC)cc1NC(=O)C1CCCO1 (configuration not stated) | 23.5% (inactive)
Cc1ccc(Nc2nc(C)cc(C)c2C(N)=O)cc1 | 7.6% (inactive)
O=C(CCCCCn1c(=O)[nH]c2ccccc2c1=O)NCCc1c[nH]c2ccccc12 | 71.7% (active)
CCOC(=O)c1c(C)oc2ccc(OCC(=O)N(CC)CC)cc12 | 47.5% (inactive)
Cc1ccc(C2C(C#N)C(C#N)N3CCCN23)cc1 (configuration not stated) | -7.9% (inactive)
O=C(Cn1nc(Cc2cccnc2)c2ccccc2c1=O)NCC1COc2ccccc2O1 (configuration not stated) | 36.1% (inactive)
CN1C(=O)C(CC(N)=O)N(NC(=O)c2ccc(Cl)cc2)C1=S (configuration not stated) | -7.8% (inactive)
COc1cccc(-c2nc(S(=O)(=O)c3ccccc3)c(N3CCOCC3)o2)c1 | 27.7% (inactive)
COc1cccc(NC(=O)CN(C)S(=O)(=O)c2ccc(C)cc2)c1 | 78.9% (active)
O=C1CSC(=O)N1CCOCCN1C(=O)CSC1=O | 15.9% (inactive)
CN(C)/C=C(/C(=O)c1ccc(Cl)cc1)S(=O)(=O)c1ccccc1 | 27.2% (inactive)
O=C(c1ccccn1)c1ncc(C(F)(F)F)cc1Cl | 44.3% (inactive)
Cc1cc2cc(CNC(=O)c3cccs3)ccc2[nH]1 | 86.8% (active)
O=C(O)c1ccccc1-c1ccccc1C(=O)Nc1cccc2ccccc12 | 0.9% (inactive)
COc1ccc(CC(=O)Nc2sc(Cc3ccccc3)c(C)c2C(N)=O)cc1 | 1% (inactive)
CCc1cc(Br)ccc1NC(=O)C1CCCO1 (configuration not stated) | 30.5% (inactive)
Cc1ccccc1NC(=O)c1ccccc1 | -2% (inactive)

Structure (SMILES) | inhibition
CCOC(=O)CN(C(=O)CN1CCOCC1)c1ccc(Br)cc1 | 64.6% (active)
Cc1cccc(Cn2c(N3CCN(c4ccccc4)CC3)nc3c2c(=O)n(C)c(=O)n3C)c1 | 72.8% (active)
CCCCCOC(=O)c1ccc(N2C(=O)C3C4C=CC(C4)C3C2=O)cc1 (configuration not stated) | -13.5% (inactive)
CCCc1[nH]nc2c1C(c1ccc(OC)c(Cn3nc(C)c(Br)c3C)c1)C(C#N)=C(N)O2 (configuration not stated) | 8% (inactive)
O=C1c2ccccc2S(=O)(=O)N1CC(O)Cn1c2ccccc2c2ccccc21 (configuration not stated) | 73.4% (active)
COCCNC(=O)COc1ccccc1C | 2% (inactive)
Cc1cccc(OCCCC(=O)Nc2ccc(S(=O)(=O)N3CCCC3)cc2)c1 | 50.1% (active)
CSc1cc(C)n(-c2ccccc2C)c(=S)c1C(C)=O | -14.7% (inactive)
O=C(O)C1CC=C(Cl)CC1C(=O)NCc1ccccc1 (configuration not stated) | 2.3% (inactive)
C#CC(C)(C)NC(=O)CSc1nc2c(c(=O)n(C)c(=O)n2C)n1CCCC | -7.1% (inactive)
Cc1ccc(Cc2cncc(O)c2)cc1S(=O)(=O)O | 1.6% (inactive)
Cc1cc(C(F)(F)F)nn1CC(=O)N1CCCC1 | -1.5% (inactive)
Cc1cc(NC(=O)COn2nnc3ccccc32)no1 | 28.7% (inactive)
O=c1cc(N2CCN(Cc3ccccc3)CC2)c(-c2ccccc2)n[nH]1 | 19% (inactive)
Cc1cc(=O)oc2cc(OCC3CC(c4ccccc4Cl)=NO3)ccc12 (configuration not stated) | 50.8% (active)
O=C(CSc1ccccc1)Nc1ccc(NC(=O)c2ccco2)cc1 | 22% (inactive)
O=C1CCCC2=C1C(c1cccs1)n1nc(SCc3ccccc3)nc1N2 (configuration not stated) | -10.3% (inactive)
COc1cc(OC)c(C(=O)Nc2ccc(N(C)C)cc2)cc1OC | -11% (inactive)
O=S(=O)(N1CCCCC1)N1CCNCC1 | -28.7% (inactive)
CSCC[C@H](NC(=O)NCCc1ccc(F)cc1)C(=O)O | 72.3% (active)
